Inconclusive results are not listed. Where a call stands in place of a potency, no number is given. Calls of active or inactive are those of the source. The call rests on the fitted dose curve.
Assay: Cytotoxicity counterscreen for inhibitors of SARS-CoV-2 cell entry (AID 1645845); further: nearly all actives have a fitted effect of over 50% in size
Details: cell viability (SARS-CoV-2 entry assay cells); series mostly up to 57.1 µM
In short: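 HEK293-ACE2 cells (Expi293F stably expressing human ACE2) seeded overnight, then compound for 1 h plus 48 h at 37C. Viability as ATP content by luminescence; normalized to wells with cells and media-only wells.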
Potency means the concentration at half of the fitted maximal effect.

SMILES | Potency
CC(=O)O/N=C1\C(=O)N(Cc2cc(Cl)ccc2Cl)c2ccc(Cl)cc21 | inactive
COCCNCc1ccc(-c2cc3nccc(Oc4ccc(NC(=O)C5(C(=O)Nc6ccc(F)cc6)CC5)cc4F)c3s2)nc1 | inactive
CC(C)C[C@H](NC(=O)[C@H](Cc1ccccc1)NC(=O)OCc1ccccc1)C(=O)C=O | inactive
Nc1nc(OC(c2ccc(-c3cccc(F)c3)cc2)C(F)(F)F)cc(-c2ccc(C[C@H](N)C(=O)O)cc2)n1 (stereo partly specified) | inactive
c1ccc(-c2cc(CCC3CCNCC3)c3ccccc3n2)cc1 | inactive
Cn1c(NC[C@@H](N)Cc2ccccc2)nc(-c2ccncc2)c(-c2ccc3ccccc3c2)c1=O | inactive
COc1cc(N2CCN(C)CC2)ccc1Nc1nccc(-c2cn(C)c3cnccc23)n1 | inactive
O=C1NC(=O)/C(=C\c2ccc(-c3ccc(F)cc3)o2)S1 | inactive
CC(C)(O)CNc1ncc(-c2ccnc(Nc3ccncc3)n2)c(CC2CC2)n1 | 25.1 µM (active)
Nc1nc(Nc2ccc3c(c2)CC[C@@H](N2CCCC2)CC3)nn1-c1cc2c(nn1)-c1ccccc1CCC2 | inactive
O=C(O)c1ccc(CCCc2ccc(OCCc3ccc(F)cc3)cc2)o1 | inactive
c1ccc(-c2ccc(CNc3nc(-c4ccccn4)nnc3-c3ccccc3)cc2)cc1 | 14.1 µM (active)

Assay: Primary qHTS to identify inhibitors of SARS-CoV-2 cell entry (AID 1645846); further: nearly all actives have a fitted effect of over 45% in size
Details: SARS-CoV-2 pseudovirus cell entry assay, luminescence; activity change, negative = inhibition: at 57.1 µM (top of the series) unless noted
In short: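 Inhibition of spike-mediated entry was scored in human ACE2-transfected Expi293F cells. Particles were MLV-pseudotyped with Wuhan-Hu-1 S carrying a 19-aa C-terminal deletion; signal was luciferase after two days, scaled between spike PP and fusion-protein-free PP.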

SMILES | activity change, negative = inhibition | Potency
COCCNCc1ccc(-c2cc3nccc(Oc4ccc(NC(=O)C5(C(=O)Nc6ccc(F)cc6)CC5)cc4F)c3s2)nc1 | -25.9% | –
CC(C)C[C@H](NC(=O)[C@H](Cc1ccccc1)NC(=O)OCc1ccccc1)C(=O)C=O | – | 14.1 µM (active)
Nc1nc(OC(c2ccc(-c3cccc(F)c3)cc2)C(F)(F)F)cc(-c2ccc(C[C@H](N)C(=O)O)cc2)n1 (stereo partly specified) | – | inactive
Cn1c(NC[C@@H](N)Cc2ccccc2)nc(-c2ccncc2)c(-c2ccc3ccccc3c2)c1=O | – | 28.2 µM (active)
Cc1nc2ccc(-n3ncc(C(=O)c4cc5ccccc5[nH]4)c3N)cc2[nH]1 | – | 11.2 µM (active)
O=C1NC(=O)/C(=C\c2ccc(-c3ccc(F)cc3)o2)S1 | – | inactive
CC(C)(O)CNc1ncc(-c2ccnc(Nc3ccncc3)n2)c(CC2CC2)n1 | – | 10 µM (active)
Nc1nc(Nc2ccc3c(c2)CC[C@@H](N2CCCC2)CC3)nn1-c1cc2c(nn1)-c1ccccc1CCC2 | – | 12.6 µM (active)
COCCN1CCN(Cc2ccc(-c3n[nH]c4c3C(=O)c3c(NC(=O)NN5CCOCC5)cccc3-4)cc2)CC1 | -93.4% | –
